# Test results: the supplement of paper PMC3334620
# In all, about 33,000 sequences were measured (“E-score (-0.5 to 0.5)”: median about -0.0059, highest 2% from about 0.26 on). The sample as a whole holds a higher share of the highest values than the screen did.
# Target: T1, Cin5 (UniProt P40917)
# T1 sequence: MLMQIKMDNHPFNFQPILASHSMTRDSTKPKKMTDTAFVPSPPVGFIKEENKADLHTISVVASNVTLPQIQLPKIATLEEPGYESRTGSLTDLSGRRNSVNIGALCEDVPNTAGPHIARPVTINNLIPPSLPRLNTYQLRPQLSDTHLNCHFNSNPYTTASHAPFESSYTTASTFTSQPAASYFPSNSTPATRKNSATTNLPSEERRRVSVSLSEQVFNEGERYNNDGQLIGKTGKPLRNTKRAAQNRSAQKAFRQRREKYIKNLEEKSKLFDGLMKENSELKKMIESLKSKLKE
# Test: PBM E-score (8-mer binding enrichment) (E-score (-0.5 to 0.5)); higher = stronger / more preferred TF binding
# Conditions: protein concentration: 100 nM; construct: GST-full length
# Description: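 Universal 'all 10-mer' protein binding microarrays (Agilent AMADID 015681) probed with GST-tagged S. cerevisiae TFs (full-length or DBD) made by in vitro transcription/translation (PURExpress), about 100-200 nM. Bound TF was detected with fluorescent anti-GST. Each ungapped 8-mer (which stands for itself and its reverse complement) is scored by the PBM enrichment score (E-score), a modified Wilcoxon-Mann-Whitney statistic from -0.5 to +0.5, computed with the Universal PBM Analysis Suite. Scale: above 0.35 generally sequence-specific binding.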
row,Sequence,PBM E-score
1,GACCGGAA,-0.0318
2,ATCATAAG,0.204
3,CACGCGAC,-0.0294
4,AGCCCCAG,-0.0735
5,ACCCACAT,0.0905
6,ATTATACA,0.123
7,TAGTAATA,0.27
8,GTTATGAA,0.159
9,ACGCCTGC,-0.234
10,AACGTAAT,0.421
11,TATCTCAA,0.261
12,ACACTCAC,0.066
13,CTGGAGAA,-0.202
14,CTAAGCAC,0.183
15,AGATATTA,0.168
16,GATTATGA,0.291
17,AATGCGGC,-0.00913
18,CATATTGA,0.0883
19,GTATTCGA,-0.0476
20,GGATTACA,0.19
21,ATACTCAA,0.204
22,GGGAAATA,0.0795

row,Sequence,PBM E-score
1,ATATCGAA,0.221
2,CCGTCGCC,-0.0908
3,ATAGTTGG,-0.0107
4,AATACATG,0.195
5,AGGCTTAG,0.0724
6,AACCCTTA,0.168
7,GTTACGAA,0.16
8,TTACGCAA,0.306
9,TCGATTAA,0.267
10,ATTAGTCA,0.341
11,GATAAATA,0.245
12,CATTGCTC,-0.157
13,ATGCTTAA,0.146
14,ATCGAGTC,0.0696
15,CTCACGCC,-0.0928
16,TATCGTAA,0.28
17,GTTAACTA,0.205
18,ATCGACAT,0.0947
19,CAGTCCGA,-0.0341
20,AAATTCAT,0.0992
21,GCGATTAC,0.264
22,GGAACCAC,-0.0344

row,Sequence,PBM E-score
1,AATGTAAT,0.301
2,ATGATTAA,0.256
3,AATATAGA,0.186
4,CCCGTAAC,-0.0624
5,CTTTTGTA,0.205
6,TGAGGCCA,0.0508
7,ACAATACG,0.05
8,TAATAACA,0.146
9,AGTACGTG,-0.096
10,GTAGACCA,-0.101
11,ATCCAACA,0.0603
12,AGATTACT,0.182
13,AAAAAATA,0.213
14,AAAATCAG,0.00782
15,AGAATGAC,0.0989
16,CATTTTAG,0.137
17,GAACTCCA,0.0209
18,CCCATCAG,-0.165
19,GTCACAAA,-0.0564
20,CTTATGAA,0.0936
21,CTATTGAG,0.144
22,TATAGTCA,0.0921

row,Sequence,PBM E-score
1,AGGCAGAC,-0.247
2,GCTTAATA,0.207
3,ATGGAATA,0.322
4,ATTATATA,0.333
5,TTATAAAA,0.289
6,CTTAATGA,0.0487
7,ATGATGTC,0.233
8,GAATGATC,-0.046
9,CGGGCCCC,-0.12
10,ACCTATTA,0.267
11,GCGGATCC,-0.0308
12,GCGCATTA,0.147
13,ACATTAAA,0.152
14,CTTACCAC,0.0364
15,CAGAGTAA,-0.0253
16,AAAAGCTG,-0.148
17,ACTCGCGA,0.214
18,CTAGGAAC,-0.124
19,ATATTTTA,0.201
20,GAGCCACC,-0.354
21,CACATAGC,-0.142
22,AACGATCG,0.0832
